Laboratory results published in publication PMC4336329 (PLoS ONE, 2015).
Among all 310,000 compounds or so, about 2,200 (0.71%) showed an effect of 50% or more. Effects have a minus sign here. The list comes from a sample in which strong results are over-represented; it also holds similar structures and randomly drawn compounds.

target: human ether-à-go-go-related gene (hERG) potassium channel (human, UniProt Q12809); experiment: primary screen, population patch clamp on CHO cells stably expressing hERG; higher = less effect of the substance
Sequence (Q12809 whole entry, looked up): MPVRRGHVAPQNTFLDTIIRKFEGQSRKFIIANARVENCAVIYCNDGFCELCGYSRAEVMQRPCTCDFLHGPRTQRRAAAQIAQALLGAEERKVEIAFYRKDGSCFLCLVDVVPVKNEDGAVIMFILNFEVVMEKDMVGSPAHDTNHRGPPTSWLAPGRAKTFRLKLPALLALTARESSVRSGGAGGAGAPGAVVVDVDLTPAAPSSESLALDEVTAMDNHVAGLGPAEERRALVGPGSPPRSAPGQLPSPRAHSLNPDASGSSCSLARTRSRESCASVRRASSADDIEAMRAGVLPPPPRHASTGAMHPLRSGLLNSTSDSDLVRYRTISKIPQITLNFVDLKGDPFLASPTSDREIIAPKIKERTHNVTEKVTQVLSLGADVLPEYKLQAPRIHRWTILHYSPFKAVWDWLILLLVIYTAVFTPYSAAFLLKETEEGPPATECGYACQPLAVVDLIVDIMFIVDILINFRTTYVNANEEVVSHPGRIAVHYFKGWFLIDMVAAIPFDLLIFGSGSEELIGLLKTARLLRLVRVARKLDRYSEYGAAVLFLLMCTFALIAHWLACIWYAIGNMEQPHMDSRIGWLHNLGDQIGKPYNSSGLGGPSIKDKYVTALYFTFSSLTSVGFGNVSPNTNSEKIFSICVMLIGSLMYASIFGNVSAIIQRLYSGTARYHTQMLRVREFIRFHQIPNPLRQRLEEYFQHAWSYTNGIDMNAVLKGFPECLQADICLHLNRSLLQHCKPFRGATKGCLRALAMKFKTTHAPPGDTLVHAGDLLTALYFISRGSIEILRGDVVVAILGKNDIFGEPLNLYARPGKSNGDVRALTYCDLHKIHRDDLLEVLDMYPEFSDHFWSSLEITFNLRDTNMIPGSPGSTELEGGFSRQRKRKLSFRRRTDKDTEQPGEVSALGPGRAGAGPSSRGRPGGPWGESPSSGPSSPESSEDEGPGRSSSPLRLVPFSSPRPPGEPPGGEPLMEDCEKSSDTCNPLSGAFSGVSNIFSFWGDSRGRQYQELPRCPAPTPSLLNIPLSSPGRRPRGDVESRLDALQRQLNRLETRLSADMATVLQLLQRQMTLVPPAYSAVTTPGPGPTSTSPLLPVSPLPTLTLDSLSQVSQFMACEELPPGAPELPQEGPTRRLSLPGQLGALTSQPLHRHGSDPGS

Row | SMILES | hERG current change (%, negative = inhibition) at 1uM
1 | Cc1ccccc1C(=O)Nc1ccnn1C1CCN(Cc2cccnc2)CC1 | -48.9%
2 | O=C1C2CCCCN2C(=O)N1CCN1CCN(c2ccc([N+](=O)[O-])cc2)CC1 (stereo not drawn) | -69.7%
3 | CCC1CCCCN1C(=O)Nc1cc(Cl)ccc1OC (stereo not drawn) | 15.2%
4 | CC(=O)N1C(=O)C2(C(C#N)=C(N)Oc3c2c(C)nn3-c2ccccc2)c2ccccc21 (stereo not drawn) | 11%
5 | CC(=O)c1cccc(OCC(O)CNCCc2ccc(Cl)cc2)c1 (stereo not drawn) | 10.6%
6 | O=C1C=C(NCc2ccc3c(c2)OCO3)CC(c2ccccc2)C1 (stereo not drawn) | -81.9%
7 | Cc1ccc(NC(=O)CN2C(=O)NC(C)(c3ccc(Cl)cc3)C2=O)cc1 (stereo not drawn) | 14.4%
8 | OCCC1CN(Cc2cc(F)ccc2-n2cccn2)CCN1Cc1ccc(F)cc1 (stereo not drawn) | -36.9%
9 | Cc1nc2sccn2c(=O)c1S(=O)(=O)NCCc1ccccc1 | -10.2%
10 | Cc1ccc(C(=O)NCC(=O)N2CCCCCCC2)cc1 | 20.7%
11 | COC(=O)c1ccccc1NC(=O)CNc1cc(Cl)ccc1N1CCOCC1 | -0.671%
12 | CC(C)C(=O)Nc1ccc2c(c1)oc1ccccc12 | 11.8%
13 | CCC(=O)Nc1ccc(C(=O)n2nc(C)cc2C)cc1 | 1.88%
14 | COc1cccc(CN2C(=NC(=O)C3CC3)SC3CS(=O)(=O)CC32)c1 (stereo not drawn) | 14.8%
15 | CC(=O)N1CCN(Cc2nc3cc([N+](=O)[O-])ccc3n2C)CC1 | 14%
16 | COc1ccc(/C=C(/NC(=O)c2ccccc2)C(=O)N2CCCC2)cc1OC | 14.3%
17 | CN1C(=O)c2oc3ccccc3c(=O)c2C1c1ccncc1 (stereo not drawn) | 5.81%
18 | CCC(=O)N1CCN(c2ccccc2NC(=O)c2ccc(-c3cccc([N+](=O)[O-])c3)o2)CC1 | -3.2%
19 | CCOc1cc([N+](=O)[O-])cc(/C=C2/NC(=O)N(Cc3ccccc3F)C2=O)c1O | 4.45%
20 | COCCNCCOc1ccc(C(C)(C)c2ccccc2)cc1.O=C(O)C(=O)O | -2.39%
21 | CCCCn1c(=O)c(-c2ccccc2)c(O)c2ccccc21 | 16.3%

Row | SMILES | hERG current change (%, negative = inhibition) at 1uM
22 | O=C(Nc1cccc(Cl)c1)NC1CCS(=O)(=O)C1 (stereo not drawn) | 12.9%
23 | CCCN(CCC)CCNC(=O)C1CC(=O)N(c2ccc(OC)cc2)C1c1ccc(OC)cc1 (stereo not drawn) | -18.1%
24 | COc1cc(/C=c2\sc3n(c2=O)CCCN=3)ccc1O | 13.5%
25 | COC(=O)c1cc(Cl)cc(Cl)c1OS(=O)(=O)N(C)C | 1.43%
26 | CCC(C)(C)c1ccc(OCCCC[n+]2ccccc2)c(C(C)(C)CC)c1.[Br-] | -28.5%
27 | CCc1ccccc1OCCCCN1CCCC1.O=C(O)C(=O)O | -2.73%
28 | CC(=O)c1ccc(NC(=S)N2CCN(c3cccc(Cl)c3)CC2)cc1 | 12.6%
29 | O=C(CC1C(=O)NCCN1Cc1ccc(Cl)c(F)c1)NC1CCC1 (stereo not drawn) | 14%
30 | CCOc1ccccc1Nc1nc(N)nc(CN(C)C2CCCCC2)n1 | -54.3%
31 | Cc1ccc(Nc2nc(N)nc(CN3CCN(C(=O)c4ccco4)CC3)n2)cc1Cl | -54.1%
32 | CCCC(=O)OC(C(=O)Nc1cc(C(F)(F)F)ccc1Cl)c1ccccc1 (stereo not drawn) | 5.1%
33 | COc1ccc(-n2c(SCC(=O)N/N=C/c3ccccc3OCC(=O)O)nc3ccccc3c2=O)cc1 | 11.6%
34 | Cc1ccc(CN2CCN(Cc3cccc(C)n3)CC2CCO)cc1 (stereo not drawn) | -2.38%
35 | CCOC(=O)c1[nH]c(C)c(C(=O)N2CCN(c3ccccc3)CC2)c1C | -3.94%
36 | CCCCNC(=O)CCc1nc2cccnc2n1Cc1ccccc1 | -34.7%
37 | CC(=O)NC(=S)NNC(=O)C(c1ccccc1)c1ccccc1 | 15%
38 | Br.COc1ccc(C(=O)CN2CCCCC2)cc1 | 13.9%
39 | CC(C)CC(=O)C1CCCN(C(=O)c2ccc3oc(Cc4ccccc4)nc3c2)C1 (stereo not drawn) | 11.9%
40 | Cc1ccc(C)c(COc2coc(CN3CCN(C(=O)c4ccco4)CC3)cc2=O)c1 | -95.9%
41 | C=CCn1c(SCC(=O)N(CC)C2CCS(=O)(=O)C2)nc2cc(C(=O)O)ccc2c1=O (stereo not drawn) | 16.4%
42 | CCN(CC(=O)NCc1ccc(Cl)cc1)C(=O)Cc1ccc(OC)cc1 | -66.9%

Row | SMILES | hERG current change (%, negative = inhibition) at 1uM
43 | C=CCNC(=O)c1cc2c(=O)n3cc(C)ccc3nc2nc1NCC1CCCO1 (stereo not drawn) | -82%
44 | Cc1oc(-c2ccc(Cl)cc2)nc1CN1CCCC(C(=O)N2CCN(C(=O)c3ccco3)CC2)C1 (stereo not drawn) | -75.1%
45 | CCN=C(NCC)SC1CC(=O)N(c2ccc(OCC)cc2)C1=O (stereo not drawn) | 7.6%
46 | Nc1nc(SCC(=O)c2cccc([N+](=O)[O-])c2)n[nH]1 | 5.93%
47 | COc1ccc(-n2c(-c3ccc(Cl)cc3)c[n+]3c2CCc2ccccc2-3)cc1.[Br-] | -70.3%
48 | Cc1ccc(N2CCN(CC(O)COc3ccc([N+](=O)[O-])cc3)CC2)cc1 (stereo not drawn) | -65.4%
49 | COc1ccc(C)cc1NC(=O)CN1CCN(C/C=C/c2ccccc2)CC1 | -45.2%
50 | CCCOc1cccc(C(=O)N(Cc2ccco2)C2CCS(=O)(=O)C2)c1 (stereo not drawn) | 3.56%
51 | COc1ccccc1Nc1nc(N)nc(CN2CCN(c3ccccc3F)CC2)n1 | -9.68%
52 | Cc1ccc2c(c1)N(C(=O)CCC(=O)NCCCN1CCC(Cc3ccccc3)CC1)CCO2 | -78.7%
53 | COc1ccc(/[N+]([O-])=C/c2ccoc2)cc1 | 14%
54 | CC1(C)CC(=O)C2=C(C1)N(c1ccc(F)cc1)C(N)=C(C#N)C2c1cccs1 (stereo not drawn) | 4.89%
55 | CN(C)CCCN(C(=O)c1ccco1)c1nc(-c2ccc(Cl)cc2)cs1.Cl | -70.8%
56 | CCc1ccc(CN2CCC(N3CCC(C(=O)N4CCCC4)CC3)CC2)o1 | -28.3%
57 | Brc1ccc2c(c1)C(OC1CN3CCC1CC3)c1ccccc1CS2.O=C(O)/C=C\C(=O)O (stereo not drawn) | -27.6%
58 | COCCN(C(=O)CSc1nc2ccccc2c(=O)n1CCOC)c1c(N)n(Cc2ccccc2)c(=O)[nH]c1=O | 12.6%
59 | Cc1nn(C/C(C#N)=N\O)c(C)[n+]1N.[Cl-] | 11.8%
60 | OCC1(CCc2ccccc2)CCCN(CCCC(F)(F)F)C1 (stereo not drawn) | -13.2%
61 | O=C(Cn1c2c(sc1=O)C1c3ccccc3OCC1CS2)Nc1ccc(Cl)cc1 (stereo not drawn) | 9.64%
62 | O=C(NCC1CCCN(Cc2cccc(OCCO)c2)C1)c1ccc(F)cc1 (stereo not drawn) | 2.83%
63 | CCN1CCCC1CN(Cc1cc2ccc(C)cc2[nH]c1=O)C(=S)Nc1ccc(F)cc1 (stereo not drawn) | -70.6%

Row | SMILES | hERG current change (%, negative = inhibition) at 1uM
64 | Cc1cccc(NS(=O)(=O)c2cccs2)n1 | 17.6%
65 | Cc1[nH]c2ccc(Br)cc2c(=S)c1C/C=C/Cl | 5.3%
66 | O=C(CN1CCN(C(=O)C2CCC2)CC1)Nc1ccc(F)cc1 | -27.3%
67 | CCOC(=O)CSc1nc2ccccc2c(=O)n1CC1CCCO1 (stereo not drawn) | 9.44%
68 | COc1ccc(Nc2nc(N)nc(CN3CCC(Cc4ccccc4)CC3)n2)cc1 | -81%
69 | COc1ccc(C2NCCc3[nH]cnc32)cc1 (stereo not drawn) | 0.887%
70 | CC/C(=N\NC(=O)c1ccc(N2CCCC2=O)cc1)c1ccccc1 | 10.8%
71 | Cc1ccc(Cl)cc1NC(=O)CCS(=O)(=O)c1cccc2nonc12 | 10.8%
72 | Cc1ccc(S(=O)(=O)N2c3ccccc3-c3c(ssc3=S)C2(C)C)cc1 | -1.68%
73 | Nc1[nH]c(=O)nc(Nc2ccccc2)c1N=O | 8.79%
74 | Cc1ccccc1C(=O)Nc1ccnn1C1CCN(CC2CC=CCC2)CC1 (stereo not drawn) | -33.5%
75 | O=C(COc1ccc([N+](=O)[O-])cc1)N1CCc2ccccc2C1 | -15%
76 | CCOC(=O)c1sc(NC(=O)CCN2CCN(C)CC2)c(C(=O)OCC)c1C | -15.3%
77 | Cl.OC(CN1C2=NCCN2c2ccccc21)c1ccccc1 (stereo not drawn) | -5.32%
78 | CC(C)(C)Nc1nc(Cl)nc(N(C#N)CN2C(=O)c3ccccc3S2(=O)=O)n1 | 16.1%
79 | CSc1ccc(CN2CCC(CO)(CCOc3ccccc3)CC2)cc1 | -81.2%
80 | Fc1ccc(Cn2nnc(-c3ccc(Cl)cc3)n2)cc1 | 11.5%
81 | Cc1cc2nc(C3CCN(CC4COc5ccccc5O4)CC3)[nH]c2cc1C (stereo not drawn) | -65.6%
82 | CCOCCCNC(=S)Nc1ccc2nc(N3CCOCC3)cc(C)c2c1 | 9.64%
83 | Cc1ccc(OCC(=O)N2CCCC(N3CCN(c4ccc(F)cc4)CC3)C2)cc1 (stereo not drawn) | -90.2%
84 | CNC(=O)CSc1nc2cc(S(=O)(=O)Nc3ccccc3OC)ccc2o1 | 9.52%
